Data published in PubChem BioAssay AID1029 (Sanford-Burnham Center for Chemical Genomics, 2008).
Among all 110,000 compounds or so, about 80 (0.07%) were called active. The sample as a whole holds a higher share of actives than the screen did. A number with no mark means an inactive call.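 Rule for the calls: active = inhibition above the mean of the plate negative controls plus 5 SD (cut at about 13% in these data); inactive = the rest.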

assay: inhibitors of macrophage phagocytosis, primary screen, imaging, J774A.1 cells, IgG beads (AID 1029); settings: J774A.1 macrophage IgG-bead phagocytosis, at 5 µM, stronger effect = higher value;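 note: phagocytic index as fraction of beads internalized from green versus red external bead signal; plate controls were DMSO negative control for no effect and cytochalasin-D positive control for full effect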

Row | Structure (SMILES) | inhibition
1 | Cc1ccc(NC(=O)COC(=O)CCc2nc3ccccc3n2-c2ccccc2)c(C)c1 | -9.97%
2 | CCN(CC)CCNCc1ccc(OCc2ccc(Cl)nc2)c(OC)c1 | -2.95%
3 | COc1cc2c(cc1/C=C1/NC(=O)N(c3ccccc3)C1=O)OCO2 | -3.27%
4 | O=C(CN1C(=O)/C(=C\c2ccccc2F)SC1=S)Nc1nc2ccccc2s1 | -11.3%
5 | CC(=O)c1c(N2CCN(c3ccc(F)cc3)CC2)nc(=S)n(-c2ccccc2)c1C | -2.05%
6 | Cc1ccc(CN2C(=O)N/C(=C/c3cc(C)n(-c4ccccn4)c3C)C2=O)cc1 | -12.6%
7 | Cc1ccnc(NC(=O)Cn2ccc([N+](=O)[O-])n2)c1 | -6.53%
8 | COc1cc(CCC(=O)OCC(=O)Nc2cccc(S(N)(=O)=O)c2)cc(OC)c1OC | -3.93%
9 | CC1CN(S(=O)(=O)c2ccc(C(=O)Nc3sccc3C(N)=O)cc2)CC(C)O1 (stereo not given) | -5.22%
10 | CCc1ccc(C2N3CC4([N+](=O)[O-])CN2CC([N+](=O)[O-])(C3)C4(C)C)cc1 (stereo not given) | -13.9%
11 | Cc1ccc(C2=NN(C(=O)CSc3nc(N)cc(N)n3)C(c3ccco3)C2)cc1 (stereo not given) | -1.98%
12 | Cc1ccccc1OCC(=O)Nc1nc(C)c(C(=O)N(C)C)s1 | -2.14%
13 | CCNS(=O)(=O)c1ccc(NC(=O)c2cncc(Br)c2)cc1 | -7.43%
14 | COc1ccc(C)cc1NC(=O)C(OC(=O)c1cccc(S(=O)(=O)N(C)c2ccccc2)c1)c1ccccc1 (stereo not given) | -5.86%
15 | COc1ccc(Cc2nnc(N/N=C/c3ccccc3O)[nH]c2=O)cc1OC | -6.04%
16 | NC(=O)Nc1ccccc1C(=O)NCCc1ccccc1 | 2.64%
17 | O=C(N/N=C/c1ccc(Br)o1)c1cncc(Br)c1 | -4.83%
18 | Cc1nnc(SCc2cc(=O)[nH]c(N3CCN(Cc4ccccc4)CC3)n2)s1 | 55.5% (active)
19 | CC1CCCCN1S(=O)(=O)c1ccc(S(=O)(=O)N(CC(=O)Nc2ccccc2)Cc2cccs2)cc1 (stereo not given) | -1.49%
20 | CC1=C[C@H]2Cc3cc(C)cc(C)c3S(=O)(=O)[C@@H]2C=C1 | -2.51%

Row | Structure (SMILES) | inhibition
21 | O=C(N/N=C/c1coc2ccccc2c1=O)c1cc2ccccc2o1 | -4.52%
22 | CCC1C=C(c2ccccc2)C=CN=C1N(CC)CC (stereo not given) | -1.57%
23 | CCOc1ccc(Oc2nc(C)cc(OC)n2)nn1 | -0.15%
24 | CO/N=C(\N)c1ccc([N+](=O)[O-])cc1 | -3.92%
25 | C=CCn1c(CCNC(=O)c2cccs2)n[nH]c1=S | -0.81%
26 | COc1cc(/C=N/O)ccc1OCc1ccc([N+](=O)[O-])cc1 | 0.55%
27 | CCCc1nc(SCC(=O)Nc2ccc(S(=O)(=O)N(C)C)cc2)c2ccccc2n1 | -8.66%
28 | CCOC(=O)C1=C(C)NC(=S)NC1c1cccs1 (stereo not given) | -4.52%
29 | Cc1cccc(NC(=S)N(CCN(C)C)C(C)c2ccco2)c1 (stereo not given) | -6.2%
30 | Cn1cc(C(=O)NCc2ccccc2F)cn1 | 1.49%
31 | CC(C)(C)C(=O)NC(NC(=S)Nc1ccc(S(N)(=O)=O)cc1)C(Cl)(Cl)Cl (stereo not given) | -10.5%
32 | COc1ccc(N2C(=O)C(O)C2c2ccc(C)cc2)cc1 (stereo not given) | -1.93%
33 | O=[N+]([O-])c1ccc(NCCCO)c(C(F)(F)F)c1 | -3.18%
34 | N=C1C(=O)OCC1c1ccccc1NC(=O)CN1CCCCC1 (stereo not given) | -1.24%
35 | CCS(=O)(=O)N1Cc2ccccc2CC1C(=O)Nc1nc2ccc(F)cc2s1 (stereo not given) | 7.2%
36 | Cc1ccc(SCCC(=O)NC(C(C)C)C(C)C)cc1 | -6.42%
37 | O=C(NN1C(=O)C2C3C=CC(O3)C2C1=O)c1ccncc1 (stereo not given) | -4.03%
38 | CC(C)CNC(=S)Nc1ccc(F)cc1 | -3.14%
39 | C=CCc1ccccc1OCC(=O)N/N=C/c1ccccc1OCC | 1.26%
40 | COc1ccc(NC(=S)NC2CCS(=O)(=O)C2)cc1 (stereo not given) | -3.06%

Row | Structure (SMILES) | inhibition
41 | C/C(=N\NC(=O)Cc1ccc(F)cc1)c1ccc(F)cc1 | -0.05%
42 | COCCNC(=S)N/N=C/c1c(C)[nH]c2ccccc12 | -8.64%
43 | CCOc1ccc2nc(NC(=O)c3cc([N+](=O)[O-])ccc3N3CCOCC3)sc2c1 | 3.64%
44 | COC(=O)c1sc(N)c(C(=O)OC)c1COC(=O)CNS(=O)(=O)c1ccc(C)cc1 | -11.5%
45 | COc1cc2c(cc1OC)C(Nc1ccc(S(N)(=O)=O)cc1)=NC(C)(C)C2 | -2.77%
46 | COC(C(=O)Nc1ccc(C(C)=O)cc1)c1ccccc1 (stereo not given) | -7.11%
47 | O=C(NC1CCN(Cc2ccccc2)CC1)c1c(F)cccc1F | 2.58%
48 | Cc1ccc(Sc2ccncc2S(N)(=O)=O)cc1 | -3.16%
49 | CCCOc1ccc(NC(=O)C2OC3OC(C)(C)OC3C3OC(C)(C)OC23)cc1 (stereo not given) | -11.4%
50 | CCOC(=O)/C(=N\Nc1cc(Cl)ccc1Cl)N1CCN(C)CC1 | -4.83%
51 | CN(C)C(CNC(=O)c1ccc(S(=O)(=O)NCc2ccco2)cc1)c1ccccc1 (stereo not given) | -2.95%
52 | CNC(=S)N/N=C/c1ccc(OCc2ccccc2)c(Br)c1 | -0.67%
53 | CCc1cccc(NC(=O)CCC(=O)O)c1 | -2.13%
54 | CCCCN(CC)C(=O)c1ccc2c(c1)OCO2 | 1.32%
55 | CC(C)C(=O)Nc1ccc(C(=O)NNC(=O)c2cccs2)cc1 | -0.44%
56 | CCC1CCc2c(sc(NC(C)=O)c2C#N)C1 (stereo not given) | -7.48%
57 | CC(C)(C)NCCCOc1ccc(Cl)cc1C(C)(C)C | -2.22%
58 | O=C(Nc1ccccc1)/C(=C/c1ccc([N+](=O)[O-])cc1)NC(=O)c1ccccc1 | -6.22%
59 | COc1ccc2nc(Nc3nc(-c4cc5ccccc5oc4=O)cs3)sc2c1 | 0.77%
60 | O=C(c1cccs1)n1nc(NCc2ccccc2)nc1NCc1ccccc1 | -7.68%
